# Measured values from PubChem BioAssay (NCATS).
# Inconclusive results are not listed. A call without a number means that no potency is given here. Unmarked numbers belong to inactive results. Active and inactive are the calls of the source. Calls come from the whole dose curve; as a rule, active = well fitted curve in the direction sought with a large enough effect; inconclusive = small, poorly fitted or top-dose-only effect, or another doubt; inactive = no such curve, though single readings can be large; an effect the other way counts as inactive or inconclusive.
# Columns and labels:
# [1] = target: ATP-dependent 6-phosphofructokinase (Trypanosoma brucei brucei) (UniProt O15648); experiment: qHTS Assay to Find Inhibitors of T. brucei phosphofructokinase: hit validation (AID 492961);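 note: luminescence reports ADP formed as PFK phosphorylates fructose-6-phosphate with ATP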
# In short: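 Compounds titrated; %activity normalized to 0x and 1x enzyme controls, curve-fitted. Readout: ADP-Glo luminescence after 45 min room-temperature reaction of 1.25 nM PFK, 0.1 mM ATP, 0.5 mM F6P, pH 8.0.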
# [2] = qHTS profiling for inhibitors of Plasmodium falciparum proliferation (AID 504749); note: potency is the fitted concentration of half-maximal effect; for all read-outs here: nearly all actives have a fitted effect of over 60% in size; conditions: P. falciparum in erythrocytes, SYBR Green DNA, 72 h; for activity, negative = inhibition: at 28.7 µM (top of the series)
# In short: (§1)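 SYBR Green fluorescence (ex 485 nm, em 535 nm) reports parasite DNA after 72 h compound exposure of infected red cells at 0.3% parasitemia, 2.5% hematocrit; signal normalized to 0.29 uM artemisinin and vehicle wells.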
# [3] = tested on: AA1029; experiment: as above; conditions: P. falciparum in erythrocytes, SYBR Green DNA, 72 h; series mostly up to 28.7 µM
# In short: as §1
# [4] = tested on: AS120; experiment: as above; conditions: P. falciparum in erythrocytes, SYBR Green DNA, 72 h; series mostly up to 28.7 µM
# In short: as §1
# [5] = tested on: ATS189; experiment: as above; conditions: P. falciparum in erythrocytes, SYBR Green DNA, 72 h; series mostly up to 28.7 µM
# In short: as §1
# [6] = tested on: CP185; experiment: as above; conditions: P. falciparum in erythrocytes, SYBR Green DNA, 72 h; series mostly up to 28.7 µM
# In short: as §1
# [7] = tested on: CP191; experiment: as above; conditions: P. falciparum in erythrocytes, SYBR Green DNA, 72 h; series mostly up to 28.7 µM
# In short: as §1
# [8] = tested on: CP192; experiment: as above; conditions: P. falciparum in erythrocytes, SYBR Green DNA, 72 h; series mostly up to 28.7 µM
# In short: as §1
# [9] = tested on: CP211; experiment: as above; conditions: P. falciparum in erythrocytes, SYBR Green DNA, 72 h; series mostly up to 28.7 µM
# In short: as §1
# [10] = tested on: CP217; experiment: as above; conditions: P. falciparum in erythrocytes, SYBR Green DNA, 72 h; series mostly up to 28.7 µM
# In short: as §1
# [11] = tested on: CP238; experiment: as above; conditions: P. falciparum in erythrocytes, SYBR Green DNA, 72 h; series mostly up to 28.7 µM
# In short: as §1
# [12] = tested on: CP252; experiment: as above; conditions: P. falciparum in erythrocytes, SYBR Green DNA, 72 h; series mostly up to 28.7 µM
# In short: as §1
# [13] = tested on: CP262; experiment: as above; conditions: P. falciparum in erythrocytes, SYBR Green DNA, 72 h; series mostly up to 28.7 µM
# In short: as §1
# [14] = tested on: CP265; experiment: as above; conditions: P. falciparum in erythrocytes, SYBR Green DNA, 72 h; series mostly up to 28.7 µM
# In short: as §1
# [15] = tested on: CP286; experiment: as above; conditions: P. falciparum in erythrocytes, SYBR Green DNA, 72 h; series mostly up to 28.7 µM
# In short: as §1
# [16] = tested on: Dd2; experiment: as above; conditions: P. falciparum in erythrocytes, SYBR Green DNA, 72 h; series mostly up to 28.7 µM
# In short: as §1
# [17] = tested on: ECU; experiment: as above; conditions: P. falciparum in erythrocytes, SYBR Green DNA, 72 h; series mostly up to 28.7 µM
# In short: as §1
# [18] = tested on: FAB9; experiment: as above; conditions: P. falciparum in erythrocytes, SYBR Green DNA, 72 h; series mostly up to 28.7 µM
# In short: as §1
# [19] = tested on: HB3; experiment: as above; conditions: P. falciparum in erythrocytes, SYBR Green DNA, 72 h; series mostly up to 28.7 µM
# In short: as §1
# [20] = tested on: N140; experiment: as above; conditions: P. falciparum in erythrocytes, SYBR Green DNA, 72 h; series mostly up to 28.7 µM
# In short: as §1
# ATP-dependent 6-phosphofructokinase (Trypanosoma brucei brucei), sequence (O15648 whole entry, looked up): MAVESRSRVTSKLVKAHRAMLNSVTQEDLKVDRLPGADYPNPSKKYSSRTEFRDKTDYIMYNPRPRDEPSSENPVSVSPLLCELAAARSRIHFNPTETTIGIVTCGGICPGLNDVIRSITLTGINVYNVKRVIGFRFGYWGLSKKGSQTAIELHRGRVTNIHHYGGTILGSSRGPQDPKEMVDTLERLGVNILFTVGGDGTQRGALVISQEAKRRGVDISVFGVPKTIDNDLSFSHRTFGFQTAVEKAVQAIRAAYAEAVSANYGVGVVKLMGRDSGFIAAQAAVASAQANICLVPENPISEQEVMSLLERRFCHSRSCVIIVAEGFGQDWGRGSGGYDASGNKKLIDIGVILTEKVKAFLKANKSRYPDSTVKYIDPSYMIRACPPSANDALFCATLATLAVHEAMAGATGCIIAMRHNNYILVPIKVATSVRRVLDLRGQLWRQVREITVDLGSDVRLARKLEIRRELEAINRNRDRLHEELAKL
smiles,measurement,setting,value
CC(=O)C1(O)Cc2c(O)c3c(c(O)c2C(OC2CC(N)C(O)C(C)O2)C1)C(=O)c1c(O)cccc1C3=O (stereo unspecified),Potency,[1],inactive
same,Potency,[2]; parasite line A,5.01 µM (active)
same,Potency,[2]; parasite line B,11.2 µM (active)
same,Potency,[3],5.01 µM (active)
same,Potency,[4],4.47 µM (active)
same,Potency,[5],8.91 µM (active)
same,Potency,[6],7.94 µM (active)
same,Potency,[7],5.01 µM (active)
same,Potency,[8],10.7 µM (active)
same,Potency,[9],9530 nM (active)
same,Potency,[10],10 µM (active)
same,Potency,[11],8.91 µM (active)
same,Potency,[12],8.91 µM (active)
same,Potency,[13],12 µM (active)
same,Potency,[14],10 µM (active)
same,Potency,[15],3160 nM (active)
same,Potency,[16],4470 nM (active)
same,Potency,[17],8.91 µM (active)
same,Potency,[18],11.2 µM (active)
same,Potency,[19],6.31 µM (active)
same,Potency,[20],7.08 µM (active)
C[C@@H]1CCN(C(=O)[C@H](CCCNC(=N)N)NS(=O)(=O)c2cccc3c2NC[C@H](C)C3)[C@@H](C(=O)O)C1,Potency,[1],inactive
same,"activity, negative = inhibition",[2]; parasite line A,3.79%
same,"activity, negative = inhibition",[2]; parasite line B,10.6%
same,Potency,[3],inactive
same,Potency,[4],inactive
same,Potency,[5],inactive
same,Potency,[6],inactive
same,Potency,[7],inactive
same,Potency,[8],inactive
same,Potency,[9],inactive
same,Potency,[10],inactive
same,Potency,[11],inactive
same,Potency,[12],inactive
same,Potency,[13],inactive
same,Potency,[14],inactive
same,Potency,[15],inactive
same,Potency,[16],inactive
same,Potency,[17],inactive
same,Potency,[18],inactive
same,Potency,[19],inactive
same,Potency,[20],inactive
NC(CSSCC(N)C(=O)O)C(=O)O (stereo unspecified),Potency,[1],inactive
same,"activity, negative = inhibition",[2]; parasite line A,5.04%
same,"activity, negative = inhibition",[2]; parasite line B,19%
same,Potency,[3],inactive
same,Potency,[4],inactive
same,Potency,[5],inactive
same,Potency,[6],inactive
same,Potency,[7],inactive
same,Potency,[9],inactive
same,Potency,[10],inactive
same,Potency,[11],inactive
same,Potency,[12],inactive
same,Potency,[13],inactive
same,Potency,[14],inactive
same,Potency,[15],inactive
same,Potency,[16],inactive
same,Potency,[17],inactive
same,Potency,[18],inactive
same,Potency,[19],inactive
same,Potency,[20],inactive
CC(=O)N1CC(O)CC1C(=O)O (stereo unspecified),Potency,[1],inactive
same,"activity, negative = inhibition",[2]; parasite line A,-10.1%
same,"activity, negative = inhibition",[2]; parasite line B,-6.82%
same,Potency,[3],inactive
same,Potency,[4],inactive
same,Potency,[5],inactive
same,Potency,[6],inactive
same,Potency,[7],inactive
same,Potency,[8],inactive
same,Potency,[9],inactive
same,Potency,[10],inactive
same,Potency,[11],inactive
same,Potency,[12],inactive
same,Potency,[13],inactive
same,Potency,[14],inactive
same,Potency,[15],inactive
same,Potency,[16],inactive
same,Potency,[17],inactive
same,Potency,[18],inactive
same,Potency,[19],inactive
same,Potency,[20],inactive
Nc1nc(F)nc2c1ncn2[C@@H]1O[C@H](CO)[C@@H](O)[C@H]1O,Potency,[1],inactive
same,"activity, negative = inhibition",[2]; parasite line A,9.43%
same,"activity, negative = inhibition",[2]; parasite line B,14.2%
same,Potency,[3],inactive
same,Potency,[4],inactive
same,Potency,[5],inactive
same,Potency,[6],inactive
same,Potency,[7],inactive
same,Potency,[8],inactive
same,Potency,[9],inactive
same,Potency,[10],inactive
same,Potency,[11],inactive
same,Potency,[12],inactive
same,Potency,[13],inactive
same,Potency,[14],inactive
same,Potency,[15],inactive
same,Potency,[16],inactive
same,Potency,[17],inactive
same,Potency,[18],inactive
same,Potency,[19],inactive
same,Potency,[20],inactive
CCCC(=O)Nc1c(I)cc(I)c(C[C@H](CC)C(=O)O)c1I,Potency,[1],inactive
same,"activity, negative = inhibition",[2]; parasite line A,2.81%
same,"activity, negative = inhibition",[2]; parasite line B,-1.24%
same,Potency,[3],inactive
same,Potency,[4],inactive
same,Potency,[5],inactive
same,Potency,[6],inactive
same,Potency,[7],inactive
same,Potency,[8],inactive
same,Potency,[9],inactive
same,Potency,[10],inactive
same,Potency,[11],inactive
same,Potency,[12],inactive
same,Potency,[13],inactive
same,Potency,[14],inactive
same,Potency,[15],inactive
same,Potency,[16],inactive
same,Potency,[17],inactive
same,Potency,[18],inactive
same,Potency,[19],inactive
same,Potency,[20],inactive
C=C[C@@]1(C)C[C@H](OC(=O)CSC(C)(C)CNC(=O)[C@@H](N)C(C)C)[C@@]2(C)C(C)CC[C@@]3(CCC(=O)[C@@H]32)[C@H](C)[C@H]1O (stereo partly specified),Potency,[1],inactive
same,Potency,[2]; parasite line A,3.16 µM (active)
same,Potency,[2]; parasite line B,1.41 µM (active)
same,Potency,[3],1.58 µM (active)
same,Potency,[4],3.55 µM (active)
same,Potency,[5],11.2 µM (active)
same,Potency,[6],1.41 µM (active)
same,Potency,[7],3.98 µM (active)
same,Potency,[8],3.38 µM (active)
same,Potency,[9],675 nM (active)
same,Potency,[10],5.62 µM (active)
same,Potency,[11],5.01 µM (active)
same,Potency,[12],1.26 µM (active)
same,Potency,[13],0.239 µM (active)
same,Potency,[15],447 nM (active)
same,Potency,[16],282 nM (active)
same,Potency,[17],4.47 µM (active)
same,Potency,[20],1.41 µM (active)
CN[C@H](C)CCC=C(C)C,Potency,[1],inactive
same,Potency,[2]; parasite line A,0.355 µM (active)
same,Potency,[2]; parasite line B,0.141 µM (active)
same,Potency,[3],0.199 µM (active)
same,Potency,[4],0.224 µM (active)
same,Potency,[5],0.282 µM (active)
same,Potency,[6],0.708 µM (active)
same,Potency,[7],0.708 µM (active)
same,Potency,[8],0.953 µM (active)
same,Potency,[9],953 nM (active)
same,Potency,[10],0.355 µM (active)
same,Potency,[11],0.355 µM (active)
same,Potency,[12],0.355 µM (active)
same,Potency,[13],1.07 µM (active)
same,Potency,[14],0.398 µM (active)
same,Potency,[15],398 nM (active)
same,Potency,[16],79.4 nM (active)
same,Potency,[17],0.224 µM (active)
same,Potency,[18],1.41 µM (active)
same,Potency,[19],0.199 µM (active)
same,Potency,[20],0.112 µM (active)
CC1C(=O)C(=O)C=CN1C (stereo unspecified),Potency,[1],inactive
same,"activity, negative = inhibition",[2]; parasite line A,3.53%
same,"activity, negative = inhibition",[2]; parasite line B,9.14%
same,Potency,[3],inactive
same,Potency,[4],inactive
same,Potency,[5],inactive
same,Potency,[6],inactive
same,Potency,[7],inactive
same,Potency,[8],inactive
same,Potency,[9],inactive
same,Potency,[10],inactive
same,Potency,[11],inactive
same,Potency,[12],inactive
same,Potency,[13],inactive
same,Potency,[14],inactive
same,Potency,[15],inactive
same,Potency,[16],inactive
same,Potency,[17],inactive
same,Potency,[18],inactive
same,Potency,[19],inactive
same,Potency,[20],inactive
COc1ccc2cc1Oc1cc3c(cc1OC)CC[N+](C)(C)C3Cc1ccc(cc1)Oc1c(OC)c(OC)cc3c1C(C2)[N+](C)(C)CC3 (stereo unspecified),Potency,[1],inactive
same,"activity, negative = inhibition",[2]; parasite line A,13.3%
same,"activity, negative = inhibition",[2]; parasite line B,0.155%
same,Potency,[3],inactive
same,Potency,[4],inactive
same,Potency,[5],inactive
same,Potency,[6],inactive
same,Potency,[7],inactive
same,Potency,[8],inactive
same,Potency,[9],inactive
same,Potency,[10],inactive
same,Potency,[11],inactive
same,Potency,[12],inactive
same,Potency,[13],inactive
same,Potency,[14],inactive
same,Potency,[15],inactive
same,Potency,[16],inactive
same,Potency,[17],inactive
same,Potency,[18],inactive
same,Potency,[19],inactive
same,Potency,[20],inactive
